Test results from PubChem BioAssay AID1117319 (Southern Research Institute, 2015).
In all, about 260,000 compounds went through this assay and about 1,500 (0.58%) were called active. About 5% were inconclusive and are not listed.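 The calls were made as follows: active = inhibition above a set limit at one or more doses, reproduced on every date tested; inconclusive = results disagree between test dates, or hit never tested in dose response; inactive = the rest.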 A selection follows. Entries with a potency or affinity are not part of this list.

These compounds were tested against Virion infectivity factor (Human immunodeficiency virus type 1 group M subtype B (isolate BH10)) + Virion infectivity factor (Human immunodeficiency virus type 1 group M subtype B (isolate BRU/LAI)) + Virion infectivity factor (Human immunodeficiency virus type 1 group M subtype B (isolate PCV12)) + Virion infectivity factor (Human immunodeficiency virus type 1 group M subtype B (isolate HXB2)) + DNA dC->dU-editing enzyme APOBEC-3G (Homo sapiens) (UniProt P69720+P69721+P69722+P69723+Q9HC16) (assay: HIV-1 Vif–A3G interaction blockers – biochemical, TR-FRET, GST-Vif 1-94, biotin-A3G peptide, dose response retest, primary screen (AID 1117319;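 also: Vif residues 1-94 fused to GST binding biotinylated APOBEC3G peptide 110-148; 0% = full assay without inhibitor and 100% = GST in place of GST-Vif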)). Details: TR-FRET GST-Vif / biotin-A3G peptide binding; hits give high values.

inhibition, inactive:
O=C(NCc1cccnc1)c1cc2nc(-c3cccs3)cc(C(F)(F)Cl)n2n1 -9.65%
Cn1c(CNc2ccccc2O)nc2ccccc21 17.5%
CCCn1c(CNc2ccc(Br)cc2)nc2ccccc21 -3.54%
COc1ccc(NCc2nc3ccccc3n2CCOc2ccc(C)cc2)cc1 8.44%
CCOc1ccc(NCc2nc3ccccc3n2CCOc2ccccc2)cc1 11.4%
CCOC(=O)n1c(=O)oc2cc(S(=O)(=O)N3CCOCC3)ccc21 9.96%
COc1ccc(Cc2nnc(SCC(=O)NCc3ccco3)o2)cc1 3.47%
COc1cc(-c2nnc(-c3cccs3)o2)cc(OC)c1OC 2.65%
COc1ccc(-c2nnc(-c3cccs3)o2)cc1OC 25.2%
Cc1ccc(C(=O)N[C@H](C(=O)OCC(=O)c2ccc[nH]2)C(C)C)cc1 -7.75%
Cc1ccc2c(c1)/C(=C/c1ccco1)C(=O)N2 6.3%
O=C1NC(=S)NC1=Cc1ccc(O)cc1 4.35%
O=C1C(=Cc2ccco2)C(=O)c2ccccc21 -3.58%
O=C1NC(=S)NC1=Cc1ccccc1O -3.79%
Cc1ccc(/C(O)=C2/C(=O)C(=O)N(c3ccccn3)C2c2cccc([N+](=O)[O-])c2)cc1 (stereo not drawn) 1.22%
O=C(Nn1cnnc1)c1ccc(Cl)c([N+](=O)[O-])c1 -7.17%
CCN(CC)C(=O)[C@H]1C[C@H](CC(=O)NCc2ccco2)C(=O)N2CCc3c([nH]c4cc(-c5ccco5)ccc34)[C@]12C -1.87%
O=C(O)CCCNC(=O)c1cncc(Br)c1 -4.15%
COc1cc(-c2nnc3n2CCCCC3)cc(OC)c1OC -1.21%
Cc1ccc(NC(=O)C(NC2CCCC2)c2ccccc2)cc1Cl (stereo not drawn) 21.3%
O=C1NN(c2ccccc2)C(=O)/C1=C/c1ccc(Sc2ccc(Cl)cc2)o1 -5.35%
N#C/C(=C\c1ccc(Sc2nc3ccccc3[nH]2)o1)c1ccccc1 4.57%
N#C/C(=C/c1ccc(Sc2nc3ccccc3[nH]2)o1)c1cccc(F)c1 25.4%
C=CCN1C(=O)S/C(=C/c2ccc(Sc3nc4ccccc4[nH]3)o2)C1=O -2.89%
CC(C)N=C1NN=C(c2cccs2)C(CC(=O)O)S1 (stereo not drawn) 1.51%
CCOc1ncccc1C(=O)OCC(=O)Nc1c(C)cc(C)cc1C 2.59%
Nc1c(C(=O)Nc2ccccc2)sc2nc3c(c(-c4ccco4)c12)CCC3 13.2%
Nc1c(C(=O)Nc2ccccc2)sc2nc3c(c(-c4ccco4)c12)CCCC3 -0.46%
